The values that follow come from PubChem BioAssay (EPA / NIEHS).

Values joined by “and” are separate entries in the source; they are usually repeats but may differ in a detail not shown here. Equal entries are not always repeated. Records with an inconclusive call do not appear. A structure can be active in one record and inactive in another. Active and inactive are the calls of the source. The calls were made as follows, unless noted: active = hit-call score of the fitted dose curve at least 0.9, where 1 is the maximum; inconclusive = response in the unintended direction; inactive = score below 0.9.

The subject of assay [1] is zebrafish Estrogen Receptor (ER2a), gene 317734. Nature of the assay: ATG_zfER2a_XSP2: Attagene TRANS-FACTORIAL Multi-Species (XSP2) HepG2 Assay for zebrafish Estrogen Receptor (ER2a) (AID 2283818).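 Also: hits raise reporter mRNA so AC50 reflects activation of zebrafish ER2a.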 The procedure, abridged: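 Multiplexed trans-reporter readout: RT-PCR then capillary electrophoresis of reporter transcripts after 24 h compound treatment. Human HepG2 carries transfected zebrafish ER2a-Gal4 chimera; 3 nM 6-alpha-fluorotestosterone plus 1.5 nM norgestrel present. Induction scored against DMSO.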

For assay [2], the system named is zebrafish Estrogen Receptor (ER2b), gene 317733. Nature of the assay: ATG_zfER2b_XSP2: Attagene TRANS-FACTORIAL Multi-Species (XSP2) HepG2 Assay for zebrafish Estrogen Receptor (ER2b) (AID 2283823).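 Also: fitted upward as reporter gain over DMSO so potency reflects activation.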 In short, it runs like this:
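Cells used were HepG2, transiently transfected with chimeric nuclear receptor-Gal4 reporter units. After 24 h of chemical treatment, reporter transcripts were amplified by RT-PCR, labelled and sized by capillary electrophoresis, with induction analysed relative to DMSO.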

In assay [3] the target is Estrogen receptor (Homo sapiens) (UniProt P03372). Description: ATG_hERa_XSP2: Attagene TRANS-FACTORIAL Multi-Species (XSP2) HepG2 Assay for human Estrogen Receptor (ERa) (AID 2283827). The procedure, abridged:
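Trans-activation of exogenous human ERa-Gal4 chimera read in HepG2 as reporter transcript after 24 h exposure; medium included 3 nM 6-alpha-fluorotestosterone and 1.5 nM norgestrel. Quantified by RT-PCR with capillary electrophoresis, positive-direction fitting against DMSO.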

The subject of assay [4] is frog Estrogen Receptor (ER2), gene 100174814. Description: ATG_frER2_XSP2: Attagene TRANS-FACTORIAL Multi-Species (XSP2) HepG2 Assay for frog Estrogen Receptor (ER2) (AID 2283828). In short, it runs like this:
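Induction of reporter mRNA, baseline set by DMSO, is the endpoint. The panel was run in transfected HepG2 cells over 24 h, with 3 nM 6-alpha-fluorotestosterone and 1.5 nM norgestrel present to stimulate androgen receptor.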

In assay [5] the target is Peroxisome proliferator-activated receptor gamma (Homo sapiens) (UniProt P37231). Nature of the assay: ATG_hPPARg_XSP2: Attagene TRANS-FACTORIAL Multi-Species (XSP2) HepG2 Assay for human Peroxisome Proliferator-activated Receptor gamma (PPARg) (AID 2283829).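 Also: actives raise reporter mRNA above DMSO so AC50 reflects PPARg activation.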 The procedure, abridged:
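After transfecting HepG2 with GAL4-UAS reporter constructs, cells are dosed for 24 h; total RNA is reverse-transcribed, PCR-amplified, FAM-labeled, HpaI-digested and resolved by capillary electrophoresis. Activity is measured as mRNA induction relative to DMSO.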

Assay [6] deals with Nuclear receptor subfamily 1 group I member 2 (Mus musculus) (UniProt O54915). Description: ATG_mPXR_XSP2: Attagene TRANS-FACTORIAL Multi-Species (XSP1) HepG2 Assay for mouse Pregnane X Receptor (PXR) (AID 2283831). The procedure, abridged: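 Reporter transcripts were quantified by RT-PCR, FAM primer extension, HpaI digestion and capillary electrophoresis after 24 h of chemical exposure in transiently transfected HepG2 cells carrying chimeric receptor-GAL4 constructs; DMSO served as baseline.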

The target of assay [7] is zebrafish Thyroid Hormone Receptor alpha (TRa), thraa (gene 30670) (UniProt Q98867). Description: ATG_zfTRa_XSP2: Attagene TRANS-FACTORIAL Multi-Species (XSP1) HepG2 Assay for zebrafish Thyroid Hormone Receptor alpha (TRa) (AID 2283832).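 Also: actives raise zebrafish TRa-Gal4 reporter transcript above DMSO baseline.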 The procedure, abridged:
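Chimeric zebrafish TRa-Gal4 activity read in transfected human HepG2 as GAL4-UAS reporter transcripts, 24 h post-dose, via RT-PCR with labeled primer extension and capillary electrophoresis. Medium also carries 3 nM 6-alpha-fluorotestosterone and 1.5 nM norgestrel; DMSO baseline.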

The test system of assay [8] is zebrafish Peroxisome Proliferator-activated Receptor gamma (PPARg), gene 557037. Description: ATG_zfPPARg_XSP2: Attagene TRANS-FACTORIAL Multi-Species (XSP2) HepG2 Assay for zebrafish Peroxisome Proliferator-activated Receptor gamma (PPARg) (AID 2283833).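 Also: actives increase reporter signal over DMSO so AC50 reflects activation.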 In short, it runs like this: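 Multi-species TRANS format in HepG2, 24 h dosing; medium also contained 3 nM 6-alpha-fluorotestosterone and 1.5 nM norgestrel to stimulate androgen receptor. Zebrafish PPARg-GAL4 induced reporter mRNA was measured by RT-PCR/capillary electrophoresis.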

The nature of assay [9]: ATG_M_61_XSP2: Attagene TRANS-FACTORIAL Multi-Species (XSP2) HepG2 Assay for M61 Transcription Factor (Internal Marker) (AID 2283835; active = hit-call score of the fitted dose curve at least 0.9, where 1 is the maximum; inactive = score below 0.9;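 also: active means a rise in signal above the DMSO baseline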). The procedure, abridged: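 Signal was mRNA induction detected as fluorescence after RT-PCR and capillary electrophoresis, analysed in the gain direction with DMSO as baseline. HepG2 cells transiently carrying reporter constructs received chemicals for 24 h.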

Assay [10] has as its target zebrafish Thyroid Hormone Receptor beta (TRb), thrb (gene 30607) (UniProt Q9PVE4). Description: ATG_zfTRb_XSP2: Attagene TRANS-FACTORIAL Multi-Species (XSP1) HepG2 Assay for zebrafish Thyroid Hormone Receptor beta (TRb) (AID 2283836). The procedure, abridged:
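Reporter transcripts measured by RT-PCR, 6-FAM labelling, HpaI digestion and capillary electrophoresis after 24 h chemical exposure. Human HepG2 cells carry an exogenous zebrafish TRb-GAL4 chimera; medium included 3 nM 6-alpha-fluorotestosterone plus 1.5 nM norgestrel.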

A short description of assay [11]: ATG_XTT_Cytotoxicity_XSP2: Cytotoxicity Assessment in the Attagene TRANS-FACTORIAL Multi-Species (XSP2) HepG2 Assay (AID 2283837). The procedure, abridged:
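XTT-based cell number read-out in human HepG2 liver cells carrying transfected reporter units, measured 24 h after chemical dosing. Activity is signal loss versus DMSO baseline.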

Assay [12] addresses human Thyroid hormone Receptor alpha (TRa), THRA (gene 7067) (UniProt P10827). Description: ATG_hTRa_XSP2: Attagene TRANS-FACTORIAL Multi-Species (XSP2) HepG2 Assay for human Thyroid hormone Receptor alpha (TRa) (AID 2283838). The procedure, abridged: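 Reporter transcripts were read by RT-PCR with fluorescent primer extension, HpaI digestion and capillary electrophoresis. These came from HepG2 cells carrying multiplexed TRa-Gal4 TRANS constructs, harvested 24 hours after dosing. The medium also held 6-alpha-fluorotestosterone (3 nM) and norgestrel (1.5 nM), and increases were fitted against DMSO.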

Assay [13] deals with frog Thyroid hormone Receptor alpha (TRa), thra-a (gene 397942) (UniProt P15204). Description: ATG_frTRa_XSP2: Attagene TRANS-FACTORIAL Multi-Species (XSP2) HepG2 Assay for frog Thyroid hormone Receptor alpha (TRa) (AID 2283839). The procedure, abridged: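 Transfect HepG2 with multiple reporter units (GAL4-UAS), dose chemical, incubate 24 h. Isolate RNA, reverse-transcribe, PCR-amplify reporter, label with 6-FAM by primer extension, digest with HpaI, run capillary electrophoresis; induction scored against DMSO.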

For assay [14], the target named is human Thyroid hormone Receptor beta (TRb), THRB (gene 7068) (UniProt P10828). Nature of the assay: ATG_hTRb_XSP2: Attagene TRANS-FACTORIAL Multi-Species (XSP2) HepG2 Assay for human Thyroid hormone Receptor beta (TRb) (AID 2283840).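 Also: actives raise reporter mRNA so potency reflects agonist-like gain of signal.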 In short, it runs like this: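 Transient transfection of human HepG2 with multi-species NR-Gal4/GAL4-UAS reporter constructs; 24 h compound treatment; RNA isolation, reverse transcription, PCR and HpaI digest; capillary electrophoresis of labeled fragments; activity fitted upward versus DMSO.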

A short description of assay [15]: ATG_M_19_XSP2: Attagene TRANS-FACTORIAL Multi-Species (XSP2) HepG2 Assay for M32 Transcription Factor (Internal Marker) (AID 2283822). The procedure, abridged:
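Internal background marker in a multi-species nuclear receptor TRANS panel: transfected HepG2 cells exposed 24 h, with 3 nM 6-alpha-fluorotestosterone and 1.5 nM norgestrel present. Readout is RT-PCR of reporter transcripts resolved by capillary electrophoresis, gain-of-signal versus DMSO.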

For assay [16], the system named is Sodium/Iodide Symporter (NIS), SLC5A5 (gene 6528). Description: CPHEA_Stoker_NIS_Inhibition_RAIU: CPHEA's Radioactive Iodide Uptake (RAIU) Assay for Sodium/Iodide Symporter (NIS) Inhibition, Stoker and Laws Labs (AID 2283841). In short, it runs like this:
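Iodide uptake read as CPM of intracellular 125I (final 329 pM) after 2 h room-temperature exposure in HEPES-buffered HBSS, pH 7.4. Human NIS-expressing HEK293T cells; six concentrations 0.001–100 uM, 0.5% DMSO, normalised to DMSO wells.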

The subject of assay [17] is chicken Androgen Receptor (AR), gene 422165. Nature of the assay: ATG_chAR_XSP2: Attagene TRANS-FACTORIAL Multi-Species (XSP2) HepG2 Assay for chicken Androgen Receptor (AR) (AID 2283819).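 Also: hits raise reporter mRNA above DMSO so potency is for activation.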 In short, it runs like this: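 Readout is reporter mRNA induction via RT-PCR/capillary electrophoresis after 24 h chemical exposure, positive direction relative to DMSO. Transiently transfected HepG2 express chimeric chicken AR–GAL4; AR stimulated by 3 nM 6-alpha-fluorotestosterone and 1.5 nM norgestrel.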

Estrogen receptor (Homo sapiens), sequence (P03372 whole entry, looked up, the tested form may be a part): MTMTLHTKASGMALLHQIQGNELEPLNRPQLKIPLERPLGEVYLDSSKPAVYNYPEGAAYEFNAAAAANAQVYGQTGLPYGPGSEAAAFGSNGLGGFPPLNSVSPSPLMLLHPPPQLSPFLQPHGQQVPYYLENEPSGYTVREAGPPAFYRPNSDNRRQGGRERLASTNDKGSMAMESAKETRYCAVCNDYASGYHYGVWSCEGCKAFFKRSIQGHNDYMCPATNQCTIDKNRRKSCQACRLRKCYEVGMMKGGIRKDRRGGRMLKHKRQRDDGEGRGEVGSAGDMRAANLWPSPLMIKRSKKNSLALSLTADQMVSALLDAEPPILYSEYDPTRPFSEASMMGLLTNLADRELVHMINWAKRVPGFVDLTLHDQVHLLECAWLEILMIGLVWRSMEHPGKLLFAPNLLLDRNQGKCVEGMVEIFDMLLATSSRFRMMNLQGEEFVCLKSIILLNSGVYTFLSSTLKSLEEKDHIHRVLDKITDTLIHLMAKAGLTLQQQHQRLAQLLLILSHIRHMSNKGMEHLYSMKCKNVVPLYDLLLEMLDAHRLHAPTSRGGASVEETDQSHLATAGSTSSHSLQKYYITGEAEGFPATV
frog Thyroid hormone Receptor alpha (TRa), thra-a (gene 397942), sequence (P15204 whole entry, looked up, the tested form may be a part): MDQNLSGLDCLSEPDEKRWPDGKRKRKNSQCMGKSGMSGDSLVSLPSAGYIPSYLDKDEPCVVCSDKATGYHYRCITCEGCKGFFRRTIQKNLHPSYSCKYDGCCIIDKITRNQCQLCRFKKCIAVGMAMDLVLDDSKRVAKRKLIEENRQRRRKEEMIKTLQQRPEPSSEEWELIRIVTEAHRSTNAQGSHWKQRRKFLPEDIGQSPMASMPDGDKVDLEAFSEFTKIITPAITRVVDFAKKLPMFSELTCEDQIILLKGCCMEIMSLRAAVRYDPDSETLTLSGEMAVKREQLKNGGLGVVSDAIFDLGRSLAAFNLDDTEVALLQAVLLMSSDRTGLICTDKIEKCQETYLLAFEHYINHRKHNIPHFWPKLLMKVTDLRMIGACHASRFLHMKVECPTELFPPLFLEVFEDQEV
human Thyroid hormone Receptor beta (TRb), THRB (gene 7068), sequence (P10828 whole entry, looked up, the tested form may be a part): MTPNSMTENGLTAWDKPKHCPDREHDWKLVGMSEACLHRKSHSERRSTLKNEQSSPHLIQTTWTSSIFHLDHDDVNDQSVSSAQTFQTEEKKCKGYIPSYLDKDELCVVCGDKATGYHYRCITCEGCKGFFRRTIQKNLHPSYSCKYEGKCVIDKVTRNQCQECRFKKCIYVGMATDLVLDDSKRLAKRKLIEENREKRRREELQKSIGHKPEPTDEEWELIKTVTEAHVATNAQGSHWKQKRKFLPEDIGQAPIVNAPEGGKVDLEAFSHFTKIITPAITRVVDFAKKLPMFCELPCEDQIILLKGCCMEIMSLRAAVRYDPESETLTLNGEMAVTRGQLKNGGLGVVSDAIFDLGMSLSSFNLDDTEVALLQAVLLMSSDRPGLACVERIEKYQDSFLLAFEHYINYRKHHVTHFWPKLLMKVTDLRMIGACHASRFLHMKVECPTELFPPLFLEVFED
Peroxisome proliferator-activated receptor gamma (Homo sapiens), sequence (P37231 whole entry, looked up, the tested form may be a part): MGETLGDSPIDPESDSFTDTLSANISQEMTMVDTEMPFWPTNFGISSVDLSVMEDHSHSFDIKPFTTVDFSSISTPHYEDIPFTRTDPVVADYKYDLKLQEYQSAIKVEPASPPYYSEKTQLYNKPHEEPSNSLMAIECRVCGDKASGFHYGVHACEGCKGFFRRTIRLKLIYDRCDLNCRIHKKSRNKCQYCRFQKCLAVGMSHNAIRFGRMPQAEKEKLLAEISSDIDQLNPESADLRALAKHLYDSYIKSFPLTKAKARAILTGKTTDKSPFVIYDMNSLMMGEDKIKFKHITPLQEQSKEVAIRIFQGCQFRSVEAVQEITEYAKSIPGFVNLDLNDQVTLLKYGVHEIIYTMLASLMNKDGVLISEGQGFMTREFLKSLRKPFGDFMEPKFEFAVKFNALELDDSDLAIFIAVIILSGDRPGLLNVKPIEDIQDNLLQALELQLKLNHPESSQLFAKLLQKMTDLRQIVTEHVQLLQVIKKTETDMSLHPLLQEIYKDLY
zebrafish Thyroid Hormone Receptor beta (TRb), thrb (gene 30607), sequence (Q9PVE4 whole entry, looked up, the tested form may be a part): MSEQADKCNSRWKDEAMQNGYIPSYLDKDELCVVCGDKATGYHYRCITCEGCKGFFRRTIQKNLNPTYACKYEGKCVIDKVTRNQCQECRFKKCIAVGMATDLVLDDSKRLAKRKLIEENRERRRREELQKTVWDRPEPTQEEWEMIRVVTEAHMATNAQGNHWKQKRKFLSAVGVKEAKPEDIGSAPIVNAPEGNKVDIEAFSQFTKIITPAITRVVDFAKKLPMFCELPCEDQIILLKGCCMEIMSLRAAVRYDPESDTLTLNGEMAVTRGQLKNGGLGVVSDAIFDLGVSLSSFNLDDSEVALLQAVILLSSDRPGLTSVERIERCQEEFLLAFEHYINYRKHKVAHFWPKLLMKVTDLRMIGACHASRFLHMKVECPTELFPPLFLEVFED
zebrafish Thyroid Hormone Receptor alpha (TRa), thraa (gene 30670), sequence (Q98867 whole entry, looked up, the tested form may be a part): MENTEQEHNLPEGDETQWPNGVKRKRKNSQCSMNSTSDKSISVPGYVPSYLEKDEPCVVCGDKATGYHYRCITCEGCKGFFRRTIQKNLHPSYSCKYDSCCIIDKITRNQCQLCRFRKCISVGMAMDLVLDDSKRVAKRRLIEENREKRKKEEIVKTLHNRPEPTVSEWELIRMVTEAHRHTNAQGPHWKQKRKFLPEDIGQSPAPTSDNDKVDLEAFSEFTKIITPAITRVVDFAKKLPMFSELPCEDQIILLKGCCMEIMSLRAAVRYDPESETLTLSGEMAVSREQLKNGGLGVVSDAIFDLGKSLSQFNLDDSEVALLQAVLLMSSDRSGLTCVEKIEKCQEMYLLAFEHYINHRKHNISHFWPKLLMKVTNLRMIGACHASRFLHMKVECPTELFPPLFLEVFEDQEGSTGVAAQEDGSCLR
Nuclear receptor subfamily 1 group I member 2 (Mus musculus), sequence (O54915 whole entry, looked up, the tested form may be a part): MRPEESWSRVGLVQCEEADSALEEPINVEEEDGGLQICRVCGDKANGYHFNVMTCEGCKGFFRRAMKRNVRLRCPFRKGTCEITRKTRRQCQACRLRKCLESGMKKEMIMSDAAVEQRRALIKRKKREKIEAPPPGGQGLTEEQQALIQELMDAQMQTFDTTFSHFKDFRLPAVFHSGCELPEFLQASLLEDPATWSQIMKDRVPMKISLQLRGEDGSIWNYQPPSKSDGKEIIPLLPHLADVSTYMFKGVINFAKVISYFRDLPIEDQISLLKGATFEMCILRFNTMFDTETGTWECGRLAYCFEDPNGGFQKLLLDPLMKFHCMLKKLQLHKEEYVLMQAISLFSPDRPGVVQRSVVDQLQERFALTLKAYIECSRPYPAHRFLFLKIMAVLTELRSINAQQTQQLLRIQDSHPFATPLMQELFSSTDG
human Thyroid hormone Receptor alpha (TRa), THRA (gene 7067), sequence (P10827 whole entry, looked up, the tested form may be a part): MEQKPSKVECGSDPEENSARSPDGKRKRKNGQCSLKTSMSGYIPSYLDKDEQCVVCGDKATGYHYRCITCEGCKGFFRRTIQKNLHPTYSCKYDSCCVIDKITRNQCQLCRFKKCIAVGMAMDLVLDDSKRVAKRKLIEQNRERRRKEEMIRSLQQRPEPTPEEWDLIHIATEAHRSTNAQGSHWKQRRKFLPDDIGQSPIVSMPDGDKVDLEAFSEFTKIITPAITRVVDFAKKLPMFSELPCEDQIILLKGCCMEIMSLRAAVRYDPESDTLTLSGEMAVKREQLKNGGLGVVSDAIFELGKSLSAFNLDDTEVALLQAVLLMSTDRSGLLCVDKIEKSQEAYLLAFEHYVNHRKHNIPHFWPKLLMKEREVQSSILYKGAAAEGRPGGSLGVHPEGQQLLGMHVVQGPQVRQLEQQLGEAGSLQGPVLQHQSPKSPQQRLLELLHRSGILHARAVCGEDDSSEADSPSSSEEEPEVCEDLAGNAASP

For orientation: AC50 means the concentration at which the activity in the assay is half-maximal. For the molecule `CN(C)C(=O)Nc1ccc(Cl)c(Cl)c1`, the AC50 in [1] is 24.9 µM (active); in [2], 130 µM (active) and 65.2 µM (active); in assay [3], 47.1 µM (active) and 48.1 µM (active); in [4], 33.8 µM (active); in assay [6], 6.9 µM (active). Also, the call in assay [1], in [4], in [5], in assay [6], in assay [7] and in [8] was inactive. Moreover, the result in [9], in assay [10], in assay [11], in assay [12], in assay [13] and in assay [14] was inactive.
Turning to `CCCCC(CC)CN1C(=O)C2C3C=CC(C3)C2C1=O` (stereo not drawn), the result in assay [1], in assay [15], in [7], in [13] and in [16] was inactive. Besides, the AC50 in assay [2] was 51.4 µM (active); in [3], 2.56 µM (active); in assay [4], 146 µM (active); in assay [5], 100 µM (active); in [6] it was 1.34 µM (active); in assay [8], 100 µM (active).
For `CCCN(CCC)c1c([N+](=O)[O-])cc(C(F)(F)F)c(N)c1[N+](=O)[O-]`, the AC50 in assay [16] was 31.8 µM (active).
Take `CCCN(CCC)C(=O)SCC`: the outcome in [16] was inactive.
With `CCN(Cc1c(F)cccc1Cl)c1c([N+](=O)[O-])cc(C(F)(F)F)cc1[N+](=O)[O-]`, the outcome in assay [17], in [15], in [5], in assay [7], in [8] and in assay [10] was inactive. The outcome in assay [11], in assay [12], in assay [13], in [14] and in [16] was inactive. The AC50 was 10.2 µM (active) and 4.04 µM (active) in assay [2]; 1.49 µM (active) and 1.53 µM (active) in assay [3]; 10.1 µM (active) and 2.8 µM (active) in assay [4]; 284 nM (active) and 656 nM (active) in assay [6].
As for `C=CCOC(Cn1ccnc1)c1ccc(Cl)cc1Cl` (stereo not drawn), the molecule was classed as inactive in assay [1], in [2], in assay [4], in [8], in assay [9] and in assay [10]. The molecule was classed as inactive in assay [12] and in assay [16]. In addition, the results for the AC50 in assay [5] and in [6] were 82.2 µM (active) and 1.34 µM (active), respectively.
Turning to `Cc1nn(C)c(Oc2ccccc2)c1C=NOCc1ccc(C(=O)OC(C)(C)C)cc1`, in [16], the outcome was inactive.
As to `N#CSCSc1nc2ccccc2s1`, in [16], the AC50 is 50 µM (active).
For the molecule `O=C(Nc1ccc([N+](=O)[O-])cc1Cl)c1cc(Cl)ccc1O`, the AC50 in assay [16] is 0.111 µM (active).
